Shown are actives, neighbours in structure and some others; about 2.4% of the full set was active somewhere.
Arbovirus anti: blocks arbovirus infection. arbovirus infection cell-based antiviral screen. actives 0.37% (n = 200,000). AID 1251. inhibition, % at 10 µM; in the data active means inhibition above about 30%
p97 inhibitor: human p97 ATPase inhibition. P55072. recombinant p97 ATPase, Kinase-Glo ATP luminescence, 3 h. inhibition, % at 8 µM. actives 0.42% (n = 220,000). AID 1481; in the data active means inhibition above about 15%;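 further: 0% = DMSO vehicle and 100% = wells lacking enzyme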
Target sequence (P55072 whole entry, looked up): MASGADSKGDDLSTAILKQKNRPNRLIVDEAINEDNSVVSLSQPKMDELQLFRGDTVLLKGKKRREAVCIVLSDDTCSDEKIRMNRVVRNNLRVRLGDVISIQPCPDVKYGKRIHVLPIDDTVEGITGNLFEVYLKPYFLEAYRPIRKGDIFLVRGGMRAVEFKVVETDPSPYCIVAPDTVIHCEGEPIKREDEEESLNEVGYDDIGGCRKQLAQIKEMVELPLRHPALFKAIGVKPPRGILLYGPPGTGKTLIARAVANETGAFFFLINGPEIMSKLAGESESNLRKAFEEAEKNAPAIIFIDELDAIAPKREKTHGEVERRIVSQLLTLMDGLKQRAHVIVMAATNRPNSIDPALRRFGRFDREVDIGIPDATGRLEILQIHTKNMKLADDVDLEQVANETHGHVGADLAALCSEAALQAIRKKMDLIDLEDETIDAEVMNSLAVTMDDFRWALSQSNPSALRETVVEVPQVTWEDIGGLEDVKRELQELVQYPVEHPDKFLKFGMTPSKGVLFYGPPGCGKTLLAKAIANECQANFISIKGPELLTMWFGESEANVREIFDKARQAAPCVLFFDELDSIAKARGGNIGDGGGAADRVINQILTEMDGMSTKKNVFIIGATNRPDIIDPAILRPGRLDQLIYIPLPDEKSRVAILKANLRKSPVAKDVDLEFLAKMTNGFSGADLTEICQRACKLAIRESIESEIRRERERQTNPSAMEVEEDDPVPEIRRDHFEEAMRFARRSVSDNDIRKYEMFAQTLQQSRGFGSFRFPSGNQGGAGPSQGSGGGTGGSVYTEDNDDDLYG
Hck Nef HTS: inhibitors of human Hck kinase activated by Nef; P08631; AID 463187; Recombinant Hck-YEEI plus Nef, Z-Lyte FRET kinase assay; inhibition, % at 20 µM; actives 0.68% (n = 220,000);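 active means Hck-Nef kinase inhibition above about 50%, limit read from the data; inactive means inhibition below that limit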;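 further: 0% = DMSO with Hck plus Nef and 100% = Hck alone without Nef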
PGE2 EP2 inh: EP2 receptor (human) inhibition | inhibition, % at 25 µM | actives 0.52% (n = 260,000) | C6 glioma cells expressing human EP2, cAMP TR-FRET; cells stimulated with saturating PGE2;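 active means percent inhibition above 40 after rounding to a whole number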;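 further: rat C6 glioma host cells with rolipram phosphodiesterase inhibitor present; the protocol text gives 20 µM as final concentration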
EP2 modulator: modulators of human EP2 prostaglandin E2 receptor | induction, % at 25 µM | EP2-expressing cells, cAMP HTRF FRET, PGE2 co-stimulation | actives 0.83% (n = 260,000) | P43116;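 active means compounds whose cAMP rise, as percent of the full-agonist control response, exceeds 60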;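 further: rat C6 glioma line stably carrying human EP2 under a CMV promoter; the protocol text gives 20 µM as final concentration; 100% = response of wells given 1 µM PGE2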
Hck-Nef confirm: confirmation of Hck-Nef kinase inhibitors; actives 28% (n = 1,300); AID 463188; Recombinant Hck-YEEI:Nef, Z-Lyte FRET kinase assay; shares compounds with Hck Nef HTS; calls only at 10 µM;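 active means average inhibition of at least 50%, with Z-scores no higher than 3 in both the phospho-tyrosine peptide and fluorescence counterscreens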
Starred values were filed as active, the others as inactive.

For CC(C)[C@H](CO)N(Cc1cccc(F)c1)c1nc(Nc2cccc(Cl)c2)c2ncn(C(C)C)c2n1 the results were Hck Nef HTS 68.0*, PGE2 EP2 inh 15.9, EP2 modulator 16.1 and Hck-Nef confirm active.
CCOC(=O)c1cnc(SCc2nc(N)nc(Nc3ccc(C)cc3)n2)nc1N was read as Arbovirus anti 44.4*, p97 inhibitor -2.3, Hck Nef HTS 0.8, PGE2 EP2 inh 6.5 and EP2 modulator -26.5.
For S=c1[nH]nc(-c2ccccc2)n1Cc1ccccc1 the results were Arbovirus anti -18.0, p97 inhibitor 4.8, Hck Nef HTS 1.9, PGE2 EP2 inh 17.5 and EP2 modulator 14.0.
`Cc1cc2cc(CN(CCN3CCOCC3)C(c3nnnn3C(C)(C)C)C(C)C)c(=O)[nH]c2cc1C` (stereo unspecified) gave PGE2 EP2 inh 8.2 and EP2 modulator -16.4.
For C=CCn1c(SCC(=O)Nc2ccc(-c3nc4ccc(C)cc4s3)cc2)nnc1-c1ccccc1 the results were Arbovirus anti 7.4, p97 inhibitor -4.1, Hck Nef HTS 78.0*, PGE2 EP2 inh 9.3, EP2 modulator 6.8 and Hck-Nef confirm active.
`Cc1ccccc1NC1=NC(=S)N(c2ccccc2)C12CCOC(C)(C)C2` (stereo unspecified) gave Arbovirus anti -6.4, p97 inhibitor -0.1, Hck Nef HTS 1.8, PGE2 EP2 inh 1.7 and EP2 modulator 22.4.
C=CCc1cc(C)ccc1OCCCC(C(=O)OCC)C(=O)OCC was read as Arbovirus anti 8.2, p97 inhibitor 6.0, Hck Nef HTS 4.4, PGE2 EP2 inh 7.0 and EP2 modulator 61.3*.
Screening COCCCN1C(=O)/C(=C/c2ccc(Cl)c(Cl)c2)SC1=S returned PGE2 EP2 inh 6.1 and EP2 modulator 4.2.
O=C(N/N=C/c1ccc(-c2ccc(Cl)c(C(=O)O)c2)o1)c1cc2c(ccc3ccccc32)o1 was read as p97 inhibitor 5.4, Hck Nef HTS 71.7*, PGE2 EP2 inh 22.5, EP2 modulator -85.6 and Hck-Nef confirm active.
`COc1c(-c2ccc(O)cc2)oc2cc(O)cc(O)c2c1=O` gave Hck Nef HTS 53.3*, PGE2 EP2 inh 20.3, EP2 modulator -5.9 and Hck-Nef confirm inactive.
Screening COc1ccc(C(=O)CSc2nnc(COc3ccc(C#N)cc3)n2-c2ccccc2)cc1 returned Arbovirus anti -6.8, p97 inhibitor -0.6, Hck Nef HTS 1.0, PGE2 EP2 inh 17.1 and EP2 modulator -14.0.
Screening Cc1cccc2cc(CN(CC3CCCO3)C(=O)Nc3cccc(Cl)c3)c(=O)[nH]c12 (stereo unspecified) returned PGE2 EP2 inh 4.6 and EP2 modulator 9.4.
CCc1nc(SCC(=O)Nc2ccc3c(c2)OCCO3)c2oc3ccccc3c2n1 was read as Arbovirus anti -41.4, p97 inhibitor -2.0, Hck Nef HTS 88.3*, PGE2 EP2 inh 9.3, EP2 modulator 39.4 and Hck-Nef confirm inactive.
`COc1ccc(-c2cc3ccccc3oc2=O)cc1NC(=S)NC(=O)c1ccc2c(c1)OCCO2` gave Arbovirus anti -9.9, p97 inhibitor 4.1, Hck Nef HTS 50.6*, PGE2 EP2 inh 9.6, EP2 modulator -0.6 and Hck-Nef confirm active.
For CCOCCCNc1nc2nc3ccc(C)cn3c(=O)c2cc1C(=O)NCC1CCCO1 (stereo unspecified) the results were Arbovirus anti -2.8, p97 inhibitor 2.8, Hck Nef HTS 198.7*, PGE2 EP2 inh 5.2 and EP2 modulator -12.7.
`CC[C@H](C)NC(=O)CCCCCn1c(=S)[nH]c2c([nH]c3ccc(OC)cc32)c1=O` gave Arbovirus anti -4.8, p97 inhibitor -3.5, Hck Nef HTS 51.6*, PGE2 EP2 inh 7.1, EP2 modulator -3.1 and Hck-Nef confirm inactive.
Screening Fc1cccc(/C=N/Nc2ncnc3nc[nH]c23)c1 returned Arbovirus anti -4.0, p97 inhibitor 3.2, Hck Nef HTS 64.8*, PGE2 EP2 inh 5.7, EP2 modulator -38.0 and Hck-Nef confirm active.
For CC(C)(C)c1ccc(C(=O)CC(Sc2ccc(Cl)cc2)C(=O)O)cc1 (stereo unspecified) the results were Arbovirus anti -25.7, p97 inhibitor -1.5, Hck Nef HTS 76.8*, PGE2 EP2 inh 7.7, EP2 modulator -26.0 and Hck-Nef confirm inactive.
For Cc1nnc(SCC(=O)Nc2ccc(O)cc2)s1 the results were PGE2 EP2 inh 8.4 and EP2 modulator -1.0.
`COc1cccc(C(=O)/C=C2\Sc3ccccc3N2C)c1` gave Arbovirus anti -7.0, p97 inhibitor -0.3, Hck Nef HTS 106.2*, PGE2 EP2 inh 11.6, EP2 modulator -14.4 and Hck-Nef confirm inactive.
Screening COc1cc(OC)cc(C(=O)N=c2sc3ccccc3n2C)c1 returned Arbovirus anti 1.4, p97 inhibitor 5.8, Hck Nef HTS 81.4*, PGE2 EP2 inh 10.2, EP2 modulator 20.1 and Hck-Nef confirm inactive.
`COc1ccc2cc(C(=O)O)[nH]c2c1` gave PGE2 EP2 inh 7.4 and EP2 modulator -13.0.
COC(=O)C1=CN(C)C=C(C(=O)OC)C1c1ccsc1 was read as Arbovirus anti 6.8, p97 inhibitor -4.0, Hck Nef HTS 52.6*, PGE2 EP2 inh 5.3, EP2 modulator 34.8 and Hck-Nef confirm inactive.
Cc1c(O)ccc2c(CN3CCN(CCO)CC3)cc(=O)oc12 was read as Arbovirus anti 6.6, p97 inhibitor 2.2, Hck Nef HTS 62.8*, PGE2 EP2 inh 9.1, EP2 modulator -3.8 and Hck-Nef confirm inactive.
`O=c1c(-c2c(O)cc(O)c3c(=O)cc(-c4ccc(O)cc4)oc23)c(-c2ccc(O)cc2)oc2cc(O)cc(O)c12` gave Hck Nef HTS 66.2*, PGE2 EP2 inh 20.4, EP2 modulator -4.4 and Hck-Nef confirm inactive.
Cc1ccc(Oc2ccc(-c3nc(N)nc(N)n3)cc2)cc1C was read as Arbovirus anti -1.3, p97 inhibitor -0.4, Hck Nef HTS 75.7*, PGE2 EP2 inh 14.7, EP2 modulator -18.0 and Hck-Nef confirm inactive.
`Cc1ccc(S(=O)(=O)NCCCNc2ccc([N+](=O)[O-])cc2)cc1` gave Arbovirus anti 3.4, p97 inhibitor -5.3, Hck Nef HTS 18.6, PGE2 EP2 inh 18.1 and EP2 modulator -34.0.
Screening CCCc1nc(SCc2cccnc2)c2c(=O)n(C)c(=O)n(C)c2n1 returned Arbovirus anti -25.0, p97 inhibitor -4.6, Hck Nef HTS 28.3, PGE2 EP2 inh 9.8 and EP2 modulator 45.3.
`c1cc2c(cnc3cscc32)s1` gave Arbovirus anti 9.2, p97 inhibitor 0.3, Hck Nef HTS -1.0, PGE2 EP2 inh 42.2* and EP2 modulator -48.2.
For CC(C)(C)NC(=O)C(=O)NNC(=O)c1ccco1 the results were Arbovirus anti 7.2, p97 inhibitor 5.8, Hck Nef HTS 12.7, PGE2 EP2 inh 6.1 and EP2 modulator 8.6.

Source: PubChem BioAssay (several laboratories)
